This is part of a sample that, as a whole, favours compounds with a hit. Of some 79,000 tested, about 15% had one in any assay. A number with no mark means an inactive call. The source made the active and inactive calls. Rule as the data show it: active = growth inhibition above about 70%; inactive = the rest.
assay: NCI Yeast Anticancer Drug Screen. Data for the mlh1 rad18 strain (AID 175); conditions: S. cerevisiae mlh1 rad18 strain growth inhibition; at 5.0 µM (retest, dose inferred, filed as 0.5); active compounds read high
How it was run: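 Inhibition values reflect reduced growth of mutant yeast versus vehicle-treated controls following compound exposure; the mutations affect DNA damage repair.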

Compound	growth inhibition
c1ccc2nc3ccccc3nc2c1	-11%
O=C(NCCCl)Nc1c2ccccc2nc2ccccc12	9%
CC1=C2CCC3C(CCC4(C)C(C(C)CCCC(C)C)CCC34)C2(C)CCC1=O (centres undefined)	17%
Cc1cccc(Cl)c1NC(=O)/C=C/c1ccccc1	35%
O=C1/C(=C/c2ccc(Cl)cc2)CSC/C1=C\c1ccc(Cl)cc1	16%
CCOC(=O)c1c(N)sc2c1CCCCC2	-142%
CC(C)NC(=O)O/N=C1\CCC2[C@@H]3CC=C4C[C@@H](OC(=O)NC(C)C)CC[C@]4(C)C3CC[C@]12C (some centres undefined)	91% (active)
COc1ccc2c(c1)c(=O)c1c(NCCN(C)C)ccc3nnn2c31	-10%
CCCC(=O)N(C(=O)CCC)C1=C(Cl)C(=O)c2ccccc2C1=O	48%
CN(C)C1C=CCC(c2ccccc2)C1[N+](=O)[O-] (centres undefined)	5%
CC(=O)NC1C(=O)CC(c2ccccc2)N(C)C1c1ccccc1 (centres undefined)	1%
CCCCC#CCCOC(=O)C#CCCCC	0%
CC1C[C@]2(C)C(=S)Nc3ccccc3[C@@H]2Nc2ccccc21 (some centres undefined)	6%
O=[N+]([O-])/C=C/c1c[nH]c2c1ccc1ccccc12	55%
CCC[CH2][Sn]([S][Sn]([CH2]CCC)([c]1ccccc1)[c]1ccccc1)([c]1ccccc1)[c]1ccccc1	98% (active)
CCN(CC)CCCCNc1ccc(Cl)cc1	-7%
C[n+]1c(/C=C\c2ccccc2)sc2ccccc21	15%
Cc1nnc2nc3c(nn12)c1ccccc1n3C	-146%
CS(=O)c1cc(=O)c2ccccc2s1 (centres undefined)	14%
COC(=O)C1=C(C)NC(C)=C(C(=O)OC)C1c1ccc(NCc2ccccc2)c([N+](=O)[O-])c1	0%

Compound	growth inhibition
C/C(=N/NC(=S)Nc1ccccc1Cl)c1ccccn1	-21%
Nc1ccccc1Sc1ccc(C(F)(F)F)cc1[N+](=O)[O-]	-1%
COc1ccc2nc(-c3ccc(Cl)cc3)[nH]c2c1	-4%
Cc1c(C)c(C)c(C(=O)c2ccccc2C(=O)NCCSC(C)(C)C)c(C)c1C	47%
COC(=O)C(=O)C(C(=O)Nc1cccc(C)c1C)C1Sc2ccccc2NC1=O (centres undefined)	92% (active)
Cc1nc2c(O)c3c(c(O)c2nc1C)C1C=CC3CC1	20%
C[C@]12CCC(=O)C=C1CC[C@@H]1[C@@H]2[C@@H](O)C[C@@]2(C)[C@H]1CC[C@]2(O)C(=O)COC(=O)CCC1CCCC1	75% (active)
CC(=O)OCCc1ccc(CCc2ccccc2)cc1	6%
COc1cc2c(cc1OC)C(=O)C(C)(c1ccccc1)NC2 (centres undefined)	4%
CCCCCCC(/C=C/c1c(Cl)cccc1Cl)=N\O	-10%
O=C1OC(c2ccc(O)cc2)=C(c2ccccc2)C1c1ccccc1 (centres undefined)	10%
c1cc[c]([Ge]([O]c2cccc3cccnc23)([c]2ccccc2)[c]2ccccc2)cc1	10%
CCCCCCCCCCCCCCCCCCOP(=O)([O-])OCC[N+](C)(C)C	10%
Cc1noc(NS(=O)(=O)c2ccc(NCc3c4ccccc4nc4cc(Cl)ccc34)cc2)c1C	3%
CCC(=NCCCCCCN=C(CC)c1cc(C)cc([N+](=O)[O-])c1O)c1cc(C)cc([N+](=O)[O-])c1O.[Fe]	11%
O=C(O)c1ccc([N+](=O)[O-])cc1.[Ag]	99% (active)
O=C1C(=O)c2ccccc2C(O)=C1C(c1ccccc1)c1ccccc1	54%
CC(=O)SC1C(=O)N(C)C(SC(C)=O)C(=O)N1C (centres undefined)	-2%
COc1ccc2c(c1)CN([C@@H](C)[C@H]1CC[C@H]3[C@@H]4CC[C@H]5C[C@@H](O)CC[C@]5(C)[C@H]4CC[C@]13C)CO2	97% (active)

Source: PubChem BioAssay (NCI)
